Values joined by “and” are separate entries in the source; they are usually repeats but may differ in a detail not shown here. Equal values may be shown once. Inconclusive results are not listed. The source holds several records for some structures; these can differ, active in one and inactive in another. Active and inactive are the calls of the source. Unless noted, calls follow the shape of the dose curve; as a rule, active = well fitted curve in the direction sought with a large enough effect in the repeat runs; inconclusive = weak or mixed curves; inactive = no such curve, though single readings can be large; an effect the other way counts as inactive or inconclusive.
What was measured:
[1] = qHTS assay to identify small molecule agonists of the hypoxia (HIF-1) signaling pathway - cell viability counter screen (AID 1224844; calls by dose curve; also: nearly all actives have a fitted effect of over 50% in size; also: potency is read from the fitted curve at half-maximal effect)
Summary of the method: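 Same wells as the HIF-1 reporter screen; ME-180 cells carrying HRE-bla, 17 hr treatment at 37C; CellTiter-Glo luminescence read after 30 min at room temperature.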

[2] = qHTS assay to identify small molecule agonists of H2AX (AID 1224845; active = well fitted activation curve with a large enough effect in the signal ratio in the repeat runs, not every such curve was filed as active; the % refers to the signal ratio; also: potency is read from the fitted curve at half-maximal effect)
Summary of the method: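 Wild-type CHO-K1 cells, plated overnight, exposed 3hr at 37C to 15 concentrations (0.76% DMSO final). Lysed, then HTRF anti-pH2AX (S139) cryptate and anti-H2AX-d2 antibodies, 24 hr room temperature; 665/620 nm emission read.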

[3] = qHTS assay to identify small molecule agonists of the hypoxia (HIF-1) signaling pathway (AID 1224846; active = well fitted activation curve with a large enough effect in the signal ratio in the repeat runs, not every such curve was filed as active; the % refers to the signal ratio)
Summary of the method: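 In ME-180 cells bearing an HRE-bla construct, 17 h treatment with DMSO-dissolved compounds at 37C was followed by CCF4-AM loading to quantify reporter induction.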

[4] = qHTS assay to identify small molecule agonists of H2AX - cell viability counter screen (AID 1224847; calls by dose curve; also: top concentration of the series differs between compounds; nearly all actives have a fitted effect of over 30% in size)
Summary of the method: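 After overnight plating of 1000 CHO-K1 cells per well, a 15-concentration compound series was applied for 3 hr at 37C. Luminescence from CellTiter-Glo, read following 30 min at room temperature, reflected cell viability.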

[5] = qHTS RealTime-Glo MT Cell Viability Assay in HepG2 cells - 24 hour (AID 1224867); also: nearly all actives have a fitted effect of over 50% in size
Summary of the method: (§1)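 Viability was tracked continuously by NanoLuc luminescence from prosubstrate reduced by living HepG2 cells, at successive time points over 40 h of compound exposure. Cells with reagent were preincubated 5 h at 37 °C before compound addition.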

[6] = qHTS RealTime-Glo MT Cell Viability Assay in HEK293 cells - 32 hour (AID 1224868); also: top concentration of the series differs between compounds; nearly all actives have a fitted effect of over 50% in size
Summary of the method: (§2)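 Viability tracked continuously by luminescence as live cells reduce a prosubstrate for NanoLuc; HEK293 cells preincubated 5 h, compound-treated at 37 C, and read at 0, 8, 16, 24, 32 and 40 h.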

[7] = A CellTox Green Cytotoxicity Assay to monitor cytotoxicity in HEK293 cells - 0 hour (AID 1224869); also: nearly all actives have a fitted effect of over 50% in size
Summary of the method: (§3)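 Homogeneous no-lysis format: HEK293 cell suspension mixed with CellTox Green reagent, seeded, incubated 5 h at 37 C/5% CO2, then dosed by pintool with compound in DMSO.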

[8] = qHTS RealTime-Glo MT Cell Viability Assay in HepG2 cells - 40 hour (AID 1224870); also: nearly all actives have a fitted effect of over 50% in size
Summary of the method: (§4)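 HepG2 cells (600/well) mixed with RealTime-Glo MT reagent, settled 5 h at 37 C/5% CO2 before compound addition. Nonlytic NanoLuc luminescence from viable-cell prosubstrate reduction read repeatedly during 40 h treatment at 37 C.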

[9] = A CellTox Green Cytotoxicity Assay to monitor cytotoxicity in HEK293 cells - 40 hour (AID 1224871); also: nearly all actives have a fitted effect of over 45% in size
Summary of the method: as §3

[10] = qHTS RealTime-Glo MT Cell Viability Assay in HEK293 cells - 16 hour (AID 1224872)
Summary of the method: as §2

[11] = qHTS RealTime-Glo MT Cell Viability Assay in HepG2 cells - 8 hour (AID 1224873); also: nearly all actives have a fitted effect of over 55% in size
Summary of the method: as §4

[12] = qHTS RealTime-Glo MT Cell Viability Assay in HEK293 cells - 40 hour (AID 1224874); conditions: RealTime-Glo luminescence; max response: stronger effect = lower value; also: nearly all actives have a fitted effect of over 50% in size
Summary of the method: (§5)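 Measured as luminescence from the same continuously cultured HEK293 wells at successive time points (0, 8, 16, 24, 32, 40 h) after compound addition. Reagent present from seeding; dosing at 5 h; incubation 37 C.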

[13] = A CellTox Green Cytotoxicity Assay to monitor cytotoxicity in HEK293 cells - 24 hour (AID 1224875); also: series mostly up to about 77 µM; nearly all actives have a fitted effect of over 45% in size
Summary of the method: as §3

[14] = A CellTox Green Cytotoxicity Assay to monitor cytotoxicity in HepG2 cells - 16 hour (AID 1224876); also: nearly all actives have a fitted effect of over 45% in size
Summary of the method: (§6)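 Fluorescent DNA-binding dye, 600 HepG2 cells/well, 5 h preincubation then compound in DMSO; same plates read at 0–40 h, 37 C.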

[15] = qHTS RealTime-Glo MT Cell Viability Assay in HepG2 cells - 32 hour (AID 1224877); also: nearly all actives have a fitted effect of over 55% in size
Summary of the method: as §1

[16] = A CellTox Green Cytotoxicity Assay to monitor cytotoxicity in HepG2 cells - 40 hour (AID 1224879); also: nearly all actives have a fitted effect of over 40% in size
Summary of the method: as §6

[17] = qHTS RealTime-Glo MT Cell Viability Assay in HEK293 cells - 0 hour (AID 1224880); also: nearly all actives have a fitted effect of over 45% in size; also: potency is read from the fitted curve at half-maximal effect
Summary of the method: as §5

[18] = A CellTox Green Cytotoxicity Assay to monitor cytotoxicity in HepG2 cells - 24 hour (AID 1224878); also: nearly all actives have a fitted effect of over 45% in size
Summary of the method: as §6
% is scaled to controls: 0 for no effect and ±100 for the full control effect.

CN(C)Cc1cc(CN(C)C)c(O)c(CN(C)C)c1
inactive: Potency [1] | Potency [2] | outcome [3] | Potency [4] | outcome [5] | Potency [6] | Potency [7] | outcome [8] | Potency [9] | Potency [10] | outcome [11] | max response [12] -0.259% and 3.23% | Potency [13] | Potency [14] | outcome [15] | Potency [16] | Potency [17]

COCCOCCOC
inactive: Potency [1] | Potency [2] | outcome [3] | Potency [4] | outcome [5] | Potency [6] | Potency [7] | outcome [8] | Potency [9] | Potency [10] | outcome [11] | max response [12] 13% and 10.3% | Potency [13] | Potency [14] | outcome [15] | Potency [18] | Potency [16] | Potency [17]

C[C@]12C[C@H](O)[C@H]3[C@@H](CCC4=CC(=O)CC[C@@]43C)[C@@H]1CC[C@@H]2C(=O)CO
active: Potency [17] 13.8 µM
inactive: Potency [1] | Potency [2] | outcome [3] | Potency [4] | outcome [5] | Potency [6] | Potency [7] | outcome [8] | Potency [9] | Potency [10] | outcome [11] | max response [12] -9.57% | Potency [13] | Potency [14] | outcome [15] | Potency [16]

O=[N+]([O-])c1ccc(O)cc1
inactive: Potency [1] | Potency [2] | outcome [3] | Potency [4] | outcome [5] | Potency [6] | Potency [7] | outcome [8] | Potency [9] | Potency [10] | outcome [11] | max response [12] -24.7% and -8.36% and 4.76% | Potency [13] | Potency [14] | outcome [15] | Potency [18] | Potency [16] | Potency [17]

CCCCOCCOCCSC#N
inactive: Potency [1] | Potency [2] | outcome [3] | Potency [4] | outcome [5] | Potency [6] | Potency [7] | outcome [8] | Potency [9] | Potency [10] | outcome [11] | max response [12] 7.99% and 2.19% | Potency [13] | Potency [14] | outcome [15] | Potency [18] | Potency [16] | Potency [17]

COc1ccc(O)cc1
inactive: Potency [1] | outcome [3] | Potency [4] | outcome [5] | Potency [6] | Potency [7] | outcome [8] | Potency [9] | Potency [10] | outcome [11] | max response [12] -25.5% and -26.5% and -24.7% | Potency [13] | Potency [14] | outcome [15] | Potency [16] | Potency [17]
active: Potency [2] 86.5 µM and 89.8 µM and 49.2 µM

CC(O)COc1ccccc1 (stereo not given)
inactive: Potency [1] | Potency [2] | outcome [3] | Potency [4] | outcome [5] | Potency [6] | Potency [7] | outcome [8] | Potency [9] | Potency [10] | outcome [11] | max response [12] 1.14% and -0.457% and -1.74% | Potency [13] | Potency [14] | outcome [15] | Potency [16] | Potency [17]

C/C=C/c1ccc(O)c(OC)c1
inactive: Potency [1] | Potency [2] | outcome [3] | Potency [4] | outcome [5] | Potency [6] | Potency [7] | outcome [8] | Potency [9] | Potency [10] | outcome [11] | max response [12] -5.09% and 1.37% and 1.68% | Potency [13] | Potency [14] | outcome [15] | Potency [18] | Potency [16] | Potency [17]

O=C(O)Cc1cccc2ccccc12
inactive: Potency [2] | outcome [3] | Potency [4] | outcome [5] | Potency [6] | Potency [7] | outcome [8] | Potency [9] | Potency [10] | outcome [11] | max response [12] 0.279% and 2.27% and -0.352% | Potency [13] | Potency [14] | outcome [15] | Potency [16] | Potency [17]
inactive and 4.36 µM (active): Potency [1]

COc1cc(C=O)ccc1O
inactive: Potency [1] | Potency [2] | outcome [3] | Potency [4] | outcome [5] | Potency [6] | Potency [7] | outcome [8] | Potency [9] | Potency [10] | outcome [11] | max response [12] 0.342% and 3.21% and 2.85% | Potency [13] | Potency [14] | outcome [15] | Potency [18] | Potency [16] | Potency [17]

N[C@@H](Cc1c[nH]c2ccc(O)cc12)C(=O)O
inactive: Potency [1] | Potency [2] | outcome [3] | Potency [4] | outcome [5] | Potency [6] | Potency [7] | outcome [8] | Potency [9] | Potency [10] | outcome [11] | max response [12] 3.87% and 1.98% | Potency [13] | Potency [14] | outcome [15] | Potency [16] | Potency [17]

COc1ccccc1NC(=O)CC(C)=O
inactive: Potency [1] | Potency [2] | outcome [3] | Potency [4] | outcome [5] | Potency [6] | Potency [7] | outcome [8] | Potency [9] | Potency [10] | outcome [11] | max response [12] -0.191% and 6.19% | Potency [13] | Potency [14] | outcome [15] | Potency [18] | Potency [16] | Potency [17]
